Experimental data reported in the supplement of paper PMC6555819.

Legend:
Test in all cases: PBM binding z-score (relative to random genomic background probes); higher = stronger binding; sequences stand for … in GC…GCGATTGACAGCGTAGAATGAAGG
[1] = system: FXR:RXRa (NR concentration 270 nM, RXRa partner concentration 90 nM)
Outline: (§1)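 Probes were double-stranded and carried 34-nt variable regions with direct-repeat seeds, single-nucleotide variants, half-site ablations and random human genomic background sequences, printed on custom Agilent 4×180K protein-binding microarrays. Arrays were incubated 1 h with ligand-free nuclear receptor dimers in PBS pH 7.4, 2% milk, 0.02% Triton X-100, 1 mM DTT, 0.2 mg/mL BSA and 0.4 mg/ml salmon testes DNA. Antibodies against each partner (one per run) detected binding, and scanned fluorescence was regression-normalized. Binding z-scores use the random background probes as reference.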

[2] = system: LXRa:RXRa (NR concentration 270 nM, RXRa partner concentration 90 nM)
Outline: as §1

[3] = system: LXRa homodimer (NR concentration 270 nM)
Outline: as §1

[4] = system: LXRb:RXRa (NR concentration 270 nM, RXRa partner concentration 90 nM)
Outline: as §1

[5] = system: LXRb homodimer (NR concentration 270 nM)
Outline: as §1

[6] = system: PPARa:RXRa (NR concentration 270 nM, RXRa partner concentration 90 nM)
Outline: as §1

[7] = system: PPARg:RXRa (NR concentration 180 nM, RXRa partner concentration 90 nM)
Outline: as §1

[8] = system: PPARg:RXRa 270nM:90nM, anti-RXR (NR concentration 270 nM, RXRa partner concentration 90 nM)
Outline: as §1

[9] = system: PPARg:RXRa 30nM:10nM, anti-RXR (NR concentration 30 nM, RXRa partner concentration 10 nM)
Outline: as §1

[10] = system: PPARg:RXRa 90nM:30nM, anti-RXR (NR concentration 90 nM, RXRa partner concentration 30 nM)
Outline: as §1

[11] = system: PPARg:RXRa DBDmut IVT, anti-RXR (DBD mutation: RXRa K156A/R161A, NR concentration 270 nM, RXRa partner concentration 90 nM)
Outline: as §1

[12] = system: PPARg:RXRa IVT, anti-PPARg (NR concentration 270 nM, RXRa partner concentration 90 nM)
Outline: as §1

[13] = system: PPARg DBDmut:RXRa IVT, anti-PPARg (DBD mutation: PPARg1 K132A/R137A, NR concentration 270 nM, RXRa partner concentration 90 nM)
Outline: as §1

[14] = system: PPARg DBDmut IVT, anti-PPARg (DBD mutation: PPARg1 K132A/R137A, NR concentration 270 nM)
Outline: as §1

[15] = system: PPARg homodimer (NR concentration 180 nM)
Outline: as §1

[16] = system: PXR:RXRa (NR concentration 270 nM, RXRa partner concentration 90 nM)
Outline: as §1

[17] = system: PXR homodimer (NR concentration 270 nM)
Outline: as §1

[18] = system: RARa:RXR (NR concentration 270 nM, RXRa partner concentration 90 nM)
Outline: as §1

[19] = system: RARa homodimer (NR concentration 270 nM)
Outline: as §1

[20] = system: RARb:RXRa (NR concentration 270 nM, RXRa partner concentration 90 nM)
Outline: as §1

Row | Sequence | PBM binding z-score [1] | PBM binding z-score [2] | PBM binding z-score [3] | PBM binding z-score [4] | PBM binding z-score [5] | PBM binding z-score [6] | PBM binding z-score [7] | PBM binding z-score [8] | PBM binding z-score [9] | PBM binding z-score [10] | PBM binding z-score [11] | PBM binding z-score [12] | PBM binding z-score [13] | PBM binding z-score [14] | PBM binding z-score [15] | PBM binding z-score [16] | PBM binding z-score [17] | PBM binding z-score [18] | PBM binding z-score [19] | PBM binding z-score [20]
1 | GCGACTGGGGCAAAGCTGGTTACCATAAGGTTGG | -0.489 | -0.411 | -0.621 | -0.147 | -0.966 | 0.78 | 0.929 | 1.26 | -0.311 | 0.816 | 4.32 | 3.14 | -0.175 | -0.912 | -0.562 | -0.523 | -0.799 | -0.0421 | -0.562 | 0.598
2 | GATACAGGGTCAGCTAGAGGCCAGAGTTTGGAAA | 4.24 | 2.73 | -0.116 | 2.49 | -0.678 | 4.08 | 3.23 | 3.01 | 0.716 | 2.22 | 1.39 | 2.54 | 0.152 | -1.06 | 3.41 | 3.41 | 0.149 | 4.26 | 0.417 | 4.06
3 | GCTGCTAGGTCAACTGATGGTCAGCGAAAGCTCG | 4.13 | 3.2 | 0.141 | 2.07 | -0.112 | 3.84 | 2.73 | 3.35 | 0.723 | 2.31 | 4.56 | 4.1 | 0.329 | -0.0247 | 1.64 | 1.7 | -0.425 | 2.98 | 0.244 | 4.37
4 | TCTATTAGTTGATTATGGCAACCGAAACAGCGGA | 0.958 | 0.726 | 0.306 | 0.64 | 1.08 | 0.209 | 0.113 | 1.91 | 4.11 | 3.45 | 2.17 | 0.613 | 1.3 | 1.66 | 1.37 | 0.553 | 0.671 | 0.747 | 1.89 | 0.407
5 | ACTATTAGTTGACTTAGGGCAACGGATACGACGC | 0.165 | 0.158 | 0.172 | -0.137 | 0.447 | -0.22 | 0.94 | 0.192 | 0.24 | 0.227 | 0.00929 | 0.309 | 1.35 | 1.09 | 0.328 | 0.113 | 0.452 | 0.313 | 0.0802 | 0.718
6 | CTCGAAAGGTCGGTTGAGGTGAGTGTACGGATAA | 2.54 | 2.08 | -0.0781 | 1.51 | -0.0633 | 2.67 | 0.33 | 1.27 | 0.405 | 0.48 | 0.169 | 1.3 | 0.72 | -0.675 | 1.07 | 3.54 | 0.527 | 3.02 | 0.735 | 3.07
7 | ATATGTAGGTTAAGGGGCATTCAGGTTGGTTCGC | 1.42 | 2 | 1.15 | 2.75 | 1.48 | 5.25 | 9.21 | 8.26 | 8.39 | 9.63 | 7.2 | 7.11 | 2.3 | 1.88 | 2.29 | 2.12 | 1.83 | 1.92 | 1.47 | 1.78
8 | TTATATAGGTAAAAGGTGAAAGTCGGTGTGGTAA | 2.14 | 1.87 | 0.372 | 2.02 | -0.0123 | 6.3 | 10.6 | 9.28 | 9.36 | 10.3 | 7.08 | 6.76 | 2.28 | 1.42 | 2.84 | 1.91 | 0.453 | 3.15 | 1.5 | 1.86
9 | TCTGCTAGGTCAACGGTGGTCAGCTAATCTGCTA | 3.59 | 2.75 | -0.0402 | 1.6 | -0.0139 | 3.54 | 3.35 | 3.81 | 2.45 | 3.42 | 4.54 | 4.36 | -0.104 | -0.365 | 1.38 | 1.99 | -0.742 | 2.38 | -0.57 | 4.05
10 | ACTATTAGTCGAGACGAGGGCAACCGATAGGTTG | -0.123 | -0.246 | -0.369 | -0.122 | -0.111 | 0.186 | 0.668 | 0.119 | 0.0913 | 0.381 | -0.021 | 0.553 | 0.32 | -0.276 | 0.0526 | 0.376 | 0.101 | 0.238 | -0.112 | 0.812
11 | CCTGCTAGGTCATTGGTCAGCTAAAGCAGCTCGC | 4.06 | 3.07 | 0.559 | 2.13 | 0.108 | 3.56 | 3.71 | 4.63 | 1.79 | 4.05 | 3.86 | 3.73 | 0.135 | -0.404 | 1.24 | 1.47 | 0.029 | 2.07 | -0.492 | 3.97
12 | CCGAATGGGGCAAAGGTTACCATACTCAGTACGA | 1.99 | 1.85 | 0.278 | 2.51 | -0.456 | 4.58 | 9.1 | 7.67 | 7.02 | 7.87 | 2.16 | 4.5 | 0.22 | 0.313 | 1.22 | 2.57 | 0.114 | 3.86 | 0.85 | 2.46
13 | GCTAGCAGGCCATTTGGTTCACTCAATGACGGGC | -0.456 | -0.57 | -0.84 | -0.649 | -0.937 | -0.204 | 0.226 | -0.536 | -0.633 | -0.582 | 1.03 | -0.11 | -0.667 | -0.975 | -0.906 | -0.151 | 0.221 | -0.572 | -0.886 | 0.187
14 | TCATATAGGTAAACGTGAAAGTCGAACGATATGA | 0.211 | 0.332 | -0.204 | 0.164 | 0.105 | 1.33 | 1.44 | 2.44 | 3.42 | 2.86 | 3.9 | 2.6 | 1.4 | 1.61 | 0.529 | 0.122 | 0.576 | 0.437 | 0.345 | 0.3
